NS1 inh: qHTS Assay for Inhibitors of Influenza NS1 Protein Function; Potency, µM (series often up to 46.1 µM), without a hit: at the highest dose activity, positive = more growth; 0.4% of 270,000 active; calls by dose curve; further: potency means the concentration at half of the fitted maximal effect; actives are rising curves; nearly all actives have a fitted effect of over 50% in size
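OD600 was taken as the measure of yeast growth restored by compound in an NS1-expressing S. cerevisiae strain. Cells had been washed out of glucose medium and diluted 1:100 into galactose -URA medium, pH 6.0.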
Pf growth 48h: Primary qHTS for delayed death inhibitors of the malarial parasite plastid, 48 hour incubation; P. falciparum luciferase growth in erythrocytes, 48 h; Potency, µM (series often up to 28.7 µM), for inactives: top-dose activity change, negative = inhibition, usual class: inhibitors; 5.9% of 310,000 active; further: potency means the concentration at half of the fitted maximal effect; on the % scale 0 is the no-effect control and ±100 the full control effect
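Firefly luciferase activity from engineered P. falciparum reports growth; inhibitors lower the luminescent signal. Cultures contained 2% hematocrit erythrocytes at 0.1% final parasitemia.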
Pf growth 96h: Primary qHTS for delayed death inhibitors of the malarial parasite plastid, 96 hour incubation; P. falciparum luciferase reporter growth, 96 h; 6.9% of 320,000 active; Potency, µM (highest dose often 28.7 µM), for inactives: at the top dose activity change, negative = inhibition, most hits filed as inhibitors; further: potency means the concentration at half of the fitted maximal effect; on the % scale 0 is the no-effect control and ±100 the full control effect
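P. falciparum expressing integrated firefly luciferase grown in erythrocytes (2% hematocrit, 0.05% parasitemia final) with compounds for 96 hours at 37 C, 5% CO2. Growth inhibition read as loss of luminescence after adding luciferase detection reagent.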
CHX counter: Cycloheximide Counterscreen for Small Molecule Inhibitors of Shiga Toxin; cell reporter, cycloheximide protein synthesis inhibition counterscreen; max response, %; 12% of 300,000 active; in the data active means max response mostly above about 13%, no sharp cut-off; inactive means mostly below about 14%; further: read at 38.3 µM for the half of the compounds with a filed dose; 0% is about no effect
Shiga toxin inh: A qHTS for Small Molecule Inhibitors of Shiga Toxin | Vero cells, Shiga toxin protein synthesis inhibition reporter | inhibition, % at 38.7 µM | 9.2% of 290,000 active | AID 2315, 2010; in the data active means inhibition mostly above about 28%, no sharp cut-off; inactive means mostly below about 43%; further: 0% is about no effect
FBPA Giardia inh: qHTS Assay for Inhibitors of Fructose-1,6-bisphosphate Aldolase from Giardia Lamblia | A8B2U2 | purified Giardia FBPA | Potency, µM (titrated, usually from 59.6 µM), without a hit: top-dose activity, negative = inhibition, hits mostly inhibitors | 0.71% of 290,000 active | AID 2451, 2010; further: potency means the concentration at half of the fitted maximal effect; on the % scale 0 is the no-effect control and ±100 the full control effect; nearly all actives have a fitted effect of over 55% in size
Target sequence (A8B2U2 whole entry, looked up): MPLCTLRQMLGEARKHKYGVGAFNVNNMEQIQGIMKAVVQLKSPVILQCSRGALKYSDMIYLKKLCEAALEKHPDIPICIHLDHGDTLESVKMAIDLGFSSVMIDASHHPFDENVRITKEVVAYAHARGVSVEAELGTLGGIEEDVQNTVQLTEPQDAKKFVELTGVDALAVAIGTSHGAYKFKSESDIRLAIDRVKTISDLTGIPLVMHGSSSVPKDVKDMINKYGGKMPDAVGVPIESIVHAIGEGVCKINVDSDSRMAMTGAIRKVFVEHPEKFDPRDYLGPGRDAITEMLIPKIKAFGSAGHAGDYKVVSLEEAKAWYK
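40 nM FBPA preincubated 10 min at RT with compound (up to 57.5 uM final), then substrate plus GAPDH/TPI/NAD/arsenate coupling and diaphorase/resazurin added. Fluorescence read after 20 min at RT, 525/598 nm.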
Active calls of the source: *; u = inconclusive; x = not tested or not shown; ! = repeats disagree; [ ] = another dose, or the depositor's remark. Compounds with a hit are over-represented: about 21% of the library has one in this group of screens. Unless noted, the call rests on the fitted dose curve; in most records, active means well fitted curve in the direction sought with a large enough effect; inconclusive means small, poorly fitted or top-dose-only effect, or another doubt; inactive means no such curve, though single readings can be large; an effect the other way counts as inactive or inconclusive.

SMILES	NS1 inh	Pf growth 48h	Pf growth 96h	CHX counter	Shiga toxin inh	FBPA Giardia inh
O=[N+]([O-])c1ccc(N/N=C/c2c[nH]c3ccccc23)c(S(=O)(=O)Nc2ccc(Cl)cc2)c1	7%	-16%	x	-4	-23	-2%
CCOC(=O)c1[nH]c(C)c(C(=O)OC)c1C	-30%	92%	102%	13*	28	0%
Cc1ccc2[nH]cc(S(=O)(=O)c3ccc(C)c(C)c3)c(=O)c2c1	1%	4%	u	-3	15	-10%
Cc1ccc(-c2nc3cnccn3c2Nc2ccc3c(c2)OCCO3)o1	-11%	-11%	0%	34*	22*	12%
CC(C)n1cc(CN2CCCC(CNS(=O)(=O)c3cccc4cccnc34)C2)cn1 (stereo not given)	11%	-26%	-17%	-2	8	-3%
C[n+]1ccccc1N1CCN(c2ccccc2Cl)CC1	-3%	4.7µM*	u	-2	-3	3%
O=C(O)CCC(=O)C(=O)O	-1%	-4%	13%	x	x	x
Clc1ccc2c(c1)CCc1cccnc1C2=C1CCNCC1	3%	13µM*	u	-6	-11	-1%
COc1ccc(C(=O)CSc2nc(C)cc(C)n2)cc1C	-15%	-7%	5%	6	12	1%
COc1ccccc1CC(=O)O/N=C(\N)c1cccc([N+](=O)[O-])c1	-4%	43%	56%	1	28	5%
CC(NC(=O)c1ccccc1F)c1nnc(SCC(=O)NC2CCCC2)n1C (stereo not given)	6%	8%	19%	-6	-7	x
Fc1ccccc1CNCc1ccc2c(c1)OCO2	14%	5%	u	19*	22	-18%
O=C(CS(=O)(=O)c1ccccc1Cl)N1CCOCC1	2%	112%	28%	-2	5	x
O=C(Nc1nnc2n1CCS2)c1ccc(Br)o1	14%	-3%	3%	1	-9	18%
O=c1[nH]c(Cc2ccc(F)cc2)nc2scc(-c3ccc(F)cc3)c12	7%	-2%	u	17*	28	2%
CC1(OC(=O)C2CCCC2)C(=O)C=C2C=C(c3ccsc3)N(c3ccc(CO)cc3)C=C2C1=O (stereo not given)	x	x	x	x	x	4%[12.9 µM]
Clc1nc(Nc2ccccc2)nc(Nc2ccccc2)n1	-3%	0%	36%	25*	22	0%
O=S(=O)(O)c1cc(O)ccc1O	x	26%	43%	x	x	0%[21.7 µM]
CC(=O)Oc1c(C)cc(Cl)cc1C(=O)Nc1ccc([N+](=O)[O-])cc1Cl	-65%	u	31%	74*	128*	3%
CCc1nc2c(c(=O)c3ccccc3n2C)c(=O)n1C1CCCCCC1	-5%	u	u	6	-9	2%
COc1ccc(OC)c(N(CC(=O)NCCSC2CCCCC2)S(=O)(=O)c2ccccc2)c1	13%	u	0%	-4	-29	x
COc1cccc(-n2c(CN3CCN(C)CC3)nc3ccc([N+](=O)[O-])cc3c2=O)c1	u	u	6%	10	-1	-18%
CC(C)Oc1ccc(CCNC(=O)C2CCC(=O)N(Cc3cccc(F)c3)C2)cc1 (stereo not given)	8%	-9%	u	55*	54	x
CSc1ccc(/C=N/Nc2nc(C)cc(=O)[nH]2)cc1	-3%	40%	10%	11	29	-6%
Cc1ccc(-c2nnc(N(C)C(=O)c3cccnc3)s2)cc1	-25%	76%	u	34*	77	x
SMILES	NS1 inh	Pf growth 48h	Pf growth 96h	CHX counter	Shiga toxin inh	FBPA Giardia inh
N#CC(=C1CCCC1)c1nc(-c2cc3ccccc3oc2=O)cs1	1%	40%	245%	32*	51*	6%
COc1ccc(Cl)cc1NC(=O)C1CCCN(c2ncnc3c2nc2n3CCCCC2)C1 (stereo not given)	4%	u	u	-1	-12	-11%
Nc1c(C(=O)NC2CCCC2)sc2nc(-c3cccs3)ccc12	1%	21%	-91%	22*	39	-9%
COc1ccc(NC(=S)NC(NC(=O)c2cccc(C)c2)C(Cl)(Cl)Cl)c([N+](=O)[O-])c1 (stereo not given)	2%	3.3µM*	-19%	-1	-4	-6%
CCN(CC(=O)Nc1ccc2c(c1)OCCO2)C(=O)/C=C/c1ccc([N+](=O)[O-])cc1	x	-15%	-25%	x	x	x
CS(=O)(=O)N1CCN(Cc2cc(=O)n3ccsc3n2)CC1	-9%	-6%	-5%	1	1	-6%
O=C(Nc1cccc(Cl)c1)OCCOc1ccccc1	-22%	-14%	u	56*	75*	-6%
CCN(C(=O)CN1CCC(C)CC1)c1c(N)n(Cc2ccccc2)c(=O)[nH]c1=O	x	11%	3%	x	x	x
Cc1ccc(C)c(-c2nnc(NC(=O)c3ccc([N+](=O)[O-])o3)o2)c1	x	9.3µM*	9.3µM*	x	x	x
Cc1cccn2cc(-c3cccc(S(=O)(=O)N4CCOCC4)c3)nc12	13%	-14%	-9%	-2	13	x
C/C(=N/NC(=O)c1ccccn1)c1ccco1	0%	244%	334%	3	23	x
N=C1C(c2nc3ccccc3[nH]2)=C(O)CN1C1CCCCC1	-4%	44%	42%	31*	55*	-12%
COC(=O)c1cnc(SCc2ccc(C)cc2)n1C	-4%	209%	81%	32*	44	-4%
NC(=O)C1CN(C(=O)c2cccc(S(=O)(=O)N3CCc4ccccc43)c2)c2ccccc2O1 (stereo not given)	x	8.3µM*	u	x	x	x
CC(C(=O)NC1CCCC1)N(Cc1ccco1)C(=O)c1snc(C(=O)NC2CCCC2)c1N (stereo not given)	-33%	13µM*	x	4	-8	-5%
S=C(Nc1ccc(Cl)cc1)Nc1cccc2cnccc12	-62%	u	12µM*	18	19	1.6µM*
CC(C)(C)NCC(O)COc1ccccc1C(=O)CCc1ccccc1 (stereo not given)	-2%	x	u	-4	-15	-5%
COc1ccc(NC(=S)N=Nc2c(O)[nH]c3ccccc23)cc1	0%	u	u	3	21	3%
O=C(NCCCCc1ccccc1)Nc1ccc(F)cc1	-78%	u	u	11	31*	5%
O=C(Cc1cccs1)NCCc1csc(-c2ccccc2)n1	-37%	-8%	2%	8	31	-2%
